Pf growth 48h – inhibits P. falciparum growth in the first generation, 48 h; P. falciparum luciferase growth in erythrocytes, 48 h; Potency, µM (titrated, usually from 28.7 µM), inactives show at the top dose activity change, negative = inhibition, usual class: inhibitors; actives 5.9% (n = 310,000); AID 504832; also: potency is read from the fitted curve at half-maximal effect
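Luminescence readout; reporter = integrated firefly luciferase in P. falciparum. RBC culture at 2% hematocrit, 0.1% parasitemia final, 37 C/5% CO2; decreased signal taken as growth inhibition.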
Pf growth 96h – P. falciparum growth inhibition at 96 hours. P. falciparum luciferase reporter growth, 96 h. Potency, µM (doses to about 28.7 µM), for inactives: at the top dose activity change, negative = inhibition, usual class: inhibitors. actives 6.9% (n = 320,000); also: potency is read from the fitted curve at half-maximal effect
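Compounds incubated with erythrocytes infected by luciferase-expressing P. falciparum (2% hematocrit, 0.05% parasitemia final) for 96 hours, 37 C in 5% CO2. Growth inhibition scored as decreased luciferase luminescence.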
HCMV inh – human cytomegalovirus inhibition | actives 4.5% (n = 410,000) | activity change, negative = inhibition, % at 57.5 µM | HFF cells, HCMV-luciferase reporter, 72 h; active compounds read low | AID 1259415; in the data active = activity change below about -60%; inconclusive = no clear call, values can overlap the other calls; inactive = above about -39%
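Human foreskin fibroblasts infected with luciferase-reporter HCMV at MOI 1 PFU/cell, compounds at two doses. Luciferase measured 72 h post infection; normalized to buffer-only basal and Salinomycin (10uM) controls.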
Sm TGR inh – inhibitors of Schistosoma mansoni thioredoxin glutathione reductase. Q962Y6. purified TGR, DTNB reduction, TNB absorbance 405 nm. Potency, µM (titrated, usually from 114 µM), without a hit: at the top dose activity change, negative = inhibition, actives largely listed as inhibitors. actives 3% (n = 360,000); also: potency is read from the fitted curve at half-maximal effect; nearly all actives have a fitted effect of over 60% in size
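Kinetic colorimetric format: TGR-catalysed, NADPH-driven DTNB reduction monitored via TNB absorbance. Enzyme dispensed at 20 nM; compound exposure 15 min at room temperature before reaction start.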
FBPA Giardia inh – inhibitors of Giardia lamblia fructose-1,6-bisphosphate aldolase; A8B2U2; actives 0.71% (n = 290,000); purified Giardia FBPA; Potency, µM (doses to about 59.6 µM), for the others: top-dose activity, negative = inhibition, usual class: inhibitors; also: potency is read from the fitted curve at half-maximal effect; nearly all actives have a fitted effect of over 55% in size
Target sequence (A8B2U2 whole entry, looked up): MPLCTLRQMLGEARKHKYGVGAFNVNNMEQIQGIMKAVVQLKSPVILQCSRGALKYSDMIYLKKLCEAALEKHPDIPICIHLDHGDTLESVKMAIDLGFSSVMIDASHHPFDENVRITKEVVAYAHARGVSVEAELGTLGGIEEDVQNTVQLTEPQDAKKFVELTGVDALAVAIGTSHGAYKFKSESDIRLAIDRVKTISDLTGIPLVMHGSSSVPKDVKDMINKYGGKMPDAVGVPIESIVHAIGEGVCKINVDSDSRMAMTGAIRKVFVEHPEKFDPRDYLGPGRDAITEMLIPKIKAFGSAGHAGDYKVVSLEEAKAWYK
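Giardia FBPA (40 nM reagent) was preincubated 10 min at RT with compound (up to 57.5 uM final), then substrate plus GAPDH/TPI/NAD/arsenate coupling system with diaphorase/resazurin was added; resorufin fluorescence (525/598 nm) was read after 20 min.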
The depositor's hits bear a star; ? = inconclusive; . = no result given; + = active, no number; [ ] = dose if it differs, or a comment. In the library only some 14% were active in any assay of this set; here they are far more common. Unless noted, calls follow the shape of the dose curve; as a rule, active = well fitted curve in the direction sought with a large enough effect; inconclusive = small, poorly fitted or top-dose-only effect, or another doubt; inactive = no such curve, though single readings can be large; an effect the other way counts as inactive or inconclusive. % is scaled to controls: 0 for no effect and ±100 for the full control effect.

SMILES	Pf growth 48h	Pf growth 96h	HCMV inh	Sm TGR inh	FBPA Giardia inh
c1ccc(-c2nc(-c3ccccc3)c(NC3CCCCC3)o2)cc1	.	.	.	.	1%
CCN(CC)S(=O)(=O)c1cc(NC(=O)C(C)OC(=O)c2[nH]c(C)c(C(C)=O)c2C)ccc1C (stereo not given)	3.7µM*	?	-29	-2%	-6%
FC(F)(F)c1ccc(C2[C@H]3CN(Cc4cccnc4)[C@H](c4ccccc4)C34CC2(c2cccnc2)C4)cc1 (stereo not given in full)	1.9µM*	1.5µM*	0	-34%	1%
Cc1ccc(C)c(C(=O)CCC(=O)Nc2ccc(N3CCN(C)CC3)cc2C)c1	.	.	99	.	.
CCN1C(=O)/C(=C/N(C)c2ccccc2)OC1=S	46%	-6%	-6	1%	2%
CCOc1ccccc1-c1nnc2n1N=C(c1ccc(OC)c(OC)c1)CS2	.	.	.	.	-3%
Cc1cccc(NC(=S)N=Nc2c(O)[nH]c3ccccc23)c1	?	2.9µM*	-25	-1%	-15%
CCC(C)NC(=O)c1ccc(Cn2c(=O)c3cccn3c3cccnc32)cc1 (stereo not given)	.	.	3	7%	.
O=C(COc1ccccc1)N1N=C(c2cccnc2)CC1(O)C(F)(F)F (stereo not given)	?	0.93µM*	23	10%	0%
Cc1ccc(C)c(NC(=S)/C(=C(\[O-])c2ccc(Cl)s2)[n+]2ccccc2)c1	?	5.9µM*	55	-3%	?
Cc1ccc(N=Nc2ccc(O)c3ncccc23)cc1	0.47µM*	?	-96*	1%	-20%
NC(=O)[C@H](Cc1cc2ccccc2s1)NC(=O)[C@@H]1CC2(CC(c3cccc(NC(=O)[C@@H]4CCC(=O)N4)c3)=NO2)CN1C(=O)/C=C/c1c(F)cccc1Cl (stereo not given in full)	4.1µM*	2.9µM*	.	-20%	0%
CC1(c2ccc(OC(F)F)cc2)NC(=O)N(CC(=O)N2CCN(C(=O)c3ccco3)CC2)C1=O (stereo not given)	2%	-8%	0	-18%	.
Cc1nn(-c2ccccc2)c(C)c1/C=C/C(=O)OCC(=O)Nc1ncc(C(F)(F)F)cc1Cl	-6%	6%	?	-6%	3%
CCC[C@H]1[C@@H](NS(=O)(=O)c2cccc(C)c2)CC[C@@]23CCCN2C(=O)CCC[C@@H]13	.	.	35	.	.
O=C(Nc1nc2n(n1)C(c1ccc(F)cc1)C=C(c1ccccc1)N2)c1cccc([N+](=O)[O-])c1 (stereo not given)	.	.	-19	2%	.
Cc1cc2ncn(/N=C/c3ccc([N+](=O)[O-])o3)c2cc1C	?	4.7µM*	-62*	-4%	-3%
COC(=O)[C@@]1(Cc2ccc(OC)cc2)[C@H]2c3cc(C(=O)N(C)C)n(CCSCCO)c3C[C@H]2CN1C(=O)c1ccccc1	2.3µM*	5.2µM*	.	-31%	-16%
Cc1ccc(C(=O)Nc2ccc(S(=O)(=O)N3CCOCC3)cc2)cc1	?	?	-14	.	-7%
COc1cccc([C@@H]2Oc3ccc(Br)cc3C(=O)[C@H]2OC(=O)Nc2ccc(OC(F)F)cc2)c1	.	.	.	.	-4%
COc1ccc(CCNC(=O)c2ccc3c(c2)N(Cc2ccccc2C)C(=O)c2ccccc2S3)cc1OC	.	.	-79*	4%	.
Cc1cc(=O)n(C)c2ccc(S(=O)(=O)N3CCOCC3)cc12	3%	66%	-4	-14%	1%
COc1ccc(-c2nc3c(C)cc(Br)cn3c2Cc2ccccc2C(F)(F)F)cc1OC	.	.	-17	.	.
O=C(c1cc(C2CC2)nn1-c1ccccc1)N1CCN(S(=O)(=O)c2c(F)cccc2F)CC1	7.4µM*	?	-15	5%	.
O=C(Nc1cc(Cl)ccc1-n1cncn1)c1cc(F)c(F)c(F)c1F	-15%	-7%	5	4%	.
SMILES	Pf growth 48h	Pf growth 96h	HCMV inh	Sm TGR inh	FBPA Giardia inh
Cc1oc(-c2cc(F)cc(F)c2)nc1CN1CCSCC1	-5%	?	-3	.	1%
CCN1CCN(CC(=O)Nc2cc(S(=O)(=O)N3CCCCC3)ccc2Cl)CC1	.	.	7	.	.
Cc1cccc(N=C2NC(=O)/C(=C/c3cccnc3)S2)c1	?	?	?	0%	2%
CCCc1cc(C(=O)Nc2cc(Br)ccc2O)no1	5.2µM*	-17%	32	5%	1%
O=[N+]([O-])c1ccc(/C=N/NC(=S)Nc2ccc(Cl)cc2Cl)s1	13µM*	3.3µM*	-64*	45µM*	-27%
COc1cc(OC)cc(C(=O)NC(C(=O)Nc2ccc3nc(C)sc3c2)C(C)C)c1 (stereo not given)	3.3µM*	6.6µM*	-10	-2%	.
CC1CCN(CC(O)CN2c3ccccc3Sc3ccccc32)CC1 (stereo not given)	?	10%	.	0%	-6%
O=C(NC1CCCC1)c1cc(-c2ccc(Cl)cc2)on1	83%	142%	0	0%	4%
COc1cccc(CN(C)C(=O)c2ccc(OCC(=O)Nc3cccc(C(F)(F)F)c3)c(OC)c2)c1	?	?	-86*	4%	.
C=C1C2CC[C@@]3(C)C(c4ccoc4)OC(=O)C[C@@]13OC1CC(=O)C(C)(C)C(CC(=O)OC)[C@]12C (stereo not given in full)	.	.	.	.	-1%
CN1CCN(C(=O)c2cc3cc(Cl)ccc3[nH]2)CC1	-11%	10µM*	8	-1%	-2%
COc1ccc(N=C2SC(C(=O)Nc3ccc(OC)cc3)CC(=O)N2CCN2CCOCC2)cc1 (stereo not given)	2%	-14%	33	-29%	4%
COc1ccc(-n2cc(CNC(C)c3ccncn3)c(-c3cccc(F)c3)n2)cc1 (stereo not given)	-15%	?	?	-5%	18%
COc1cc(C(=O)Nc2ccc3c(c2)CCCN3C(=O)c2ccco2)c([N+](=O)[O-])cc1OC	?	?	-23	-7%	.
